According to PubChem BioAssay (NCATS):
Records with an inconclusive call do not appear. A call without a number means that no potency is given here. Active and inactive are the calls of the source. Unless noted, calls come from the whole dose curve; as a rule, active = well fitted curve in the direction sought with a large enough effect; inconclusive = small, poorly fitted or top-dose-only effect, or another doubt; inactive = no such curve, though single readings can be large; an effect the other way counts as inactive or inconclusive.

Legend:
[1] = molecular target: Aldehyde dehydrogenase, mitochondrial (Homo sapiens) (UniProt P05091); assay: qHTS for Inhibitors of the Aldehyde Dehydrogenase Family (ALDH2) Confirmatory screens (AID 2061303; active = well fitted inhibition curve with a large enough effect; title and protocol of this record describe different tests; note: nearly all actives have a fitted effect of over 45% in size; note: potency is the fitted concentration of half-maximal effect)
[2] = qHTS for Inhibitors of the Aldehyde Dehydrogenase Family (ALDH1A2, ALDH1A3, ALDH2, ALDH3A1) (AID 2061307); note: nearly all actives have a fitted effect of over 50% in size; for potency: test system not described further here; potency is the fitted concentration of half-maximal effect
[3] = molecular target: Aldehyde dehydrogenase, mitochondrial (Homo sapiens) (UniProt P05091); assay: qHTS for Inhibitors of the Aldehyde Dehydrogenase Family (ALDH2) Primary screen (AID 2061308); note: nearly all actives have a fitted effect of over 55% in size
[4] = molecular target: Retinal dehydrogenase 2 (Homo sapiens) (UniProt O94788); assay: qHTS for Inhibitors of the Aldehyde Dehydrogenase Family (ALDH1A2) Confirmation screens (AID 2061314); note: nearly all actives have a fitted effect of over 65% in size; note: potency is the fitted concentration of half-maximal effect
[5] = molecular target: Retinaldehyde dehydrogenase 3 (Homo sapiens) (UniProt P47895); assay: qHTS for Inhibitors of the Aldehyde Dehydrogenase Family (ALDH1A3) Primary screen (AID 2061315)
[6] = molecular target: Aldehyde dehydrogenase 1A1 (Homo sapiens) (UniProt P00352); assay: qHTS for Inhibitors of the Aldehyde Dehydrogenase Family (ALDH1A1) Confirmatory screens (AID 2061316); note: nearly all actives have a fitted effect of over 65% in size; note: potency is the fitted concentration of half-maximal effect

Row | Compound | Potency [1] | Potency [2] | Potency [3] | Potency [4] | Potency [5] | Potency [6]
1 | O=C(c1ccccc1)N1CCN(c2nc(-c3ccc(Br)cc3)cs2)CC1 | 15.8 µM (active) | 15.8 µM (active) | inactive | inactive | inactive | –
2 | CC1(C)CC2CC(C)(CN2S(=O)(=O)c2ccc(C(=O)Nc3cccc(S(=O)(=O)N4CCOCC4)c3)cc2)C1 (configuration not stated) | 0.355 µM (active) | 0.447 µM (active) | inactive | 8.96 µM (active) | inactive | inactive
3 | NC1CCN(c2nc(-c3ccc(Br)cc3)cs2)CC1 | inactive | inactive | inactive | inactive | inactive | inactive
4 | CCCc1nnc(-c2cnn(C)c2N)n1CCCn1ccnc1 | inactive | inactive | inactive | inactive | inactive | inactive
5 | O=C(O)c1ccccc1OC1=NS(=O)(=O)c2ccccc21 | inactive | inactive | inactive | inactive | inactive | inactive
6 | COc1ccc(CCCN2CCC(COC(c3ccccc3)c3ccccc3)CC2)cc1 | inactive | inactive | inactive | inactive | inactive | inactive
7 | COc1cccc(CCC(=O)NCCc2nc3ccccc3n2CCOc2ccc(C)cc2)c1 | inactive | inactive | inactive | inactive | inactive | 6.34 µM (active)
8 | Cc1cccc(-n2cnc3cc(C(=O)N4CCC(Br)CC4)ccc32)c1 | inactive | inactive | inactive | inactive | inactive | –
9 | Cc1ccc(OCCn2c(CCNC(=O)c3cccnc3)nc3ccccc32)cc1 | inactive | inactive | inactive | inactive | inactive | inactive
